Activity calls are given as the source filed them. Rule for the calls: active = hit-call score of the fitted dose curve at least 0.9, where 1 is the maximum; inactive = score below 0.9.
Assays:
[1] = ATG_GRE_CIS: Attagene CIS-FACTORIAL HepG2 Assay for human Glucocorticoid Response Elements (GRE) (AID 2282947); conditions: HepG2 GRE cis-reporter, Attagene multiplex mRNA; actives raise or lower the signal
In short: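 Fluorescence intensity of reporter-specific cDNA fragments, separated by capillary electrophoresis, provides the signal. Constructs carry cis-regulating promoters in transiently transfected HepG2 liver cells; 24 h incubation; fitting is bidirectional against DMSO.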

[2] = ATG_ISRE_CIS: Attagene CIS-FACTORIAL HepG2 Assay for human Interferon Regulatory Factor 1 (IRF1) binding to an Interferon-Stimulated Response Element (ISRE) (AID 2282948); conditions: HepG2 ISRE cis-reporter (Attagene), mRNA transcription readout; actives raise or lower the signal
In short: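 Uses HepG2 liver cells transfected with cis-regulated reporters and measures mRNA 24 h post-dosing through RT-PCR, primer-extension labelling and capillary electrophoresis, with DMSO as negative control.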

[3] = ATG_M_32_CIS: Attagene CIS-FACTORIAL HepG2 Assay for M32 Transcription Factor (Internal Marker) (AID 2282949); conditions: HepG2 Attagene cis-factorial M32 reporter, mRNA; actives raise or lower the signal;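 note: background control marker of the multiplexed CIS panel rather than a real target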
In short: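 HepG2 human liver cells transiently transfected with cis-promoter-driven multiple reporter transcription units, dosed 24 h. Reporter mRNA quantified by RT-PCR, FAM-labelled primer extension, HpaI digest and capillary electrophoresis; bidirectional fit versus DMSO baseline.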

[4] = ATG_M_06_CIS: Attagene CIS-FACTORIAL HepG2 Assay for M06 Transcription Factor (Internal Marker) (AID 2282950); conditions: HepG2 Attagene CIS-FACTORIAL M06 internal marker reporter; actives raise or lower the signal
In short: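 Terse: HepG2, transient MRTU transfection (FuGene 6), 24 h dosing; total RNA, oligo(dT) RT, PCR, FAM label, HpaI cut, capillary electrophoresis; bidirectional fit vs DMSO baseline; background-control endpoint.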

[5] = molecular target: Hypoxia-inducible factor 1-alpha (Homo sapiens) (UniProt Q16665); assay: ATG_HIF1a_CIS: Attagene CIS-FACTORIAL HepG2 Assay for human Hypoxia Inducible Factor 1 (HIF1A) (AID 2282951); conditions: HepG2 Attagene cis-factorial HIF1a reporter transcription; actives raise or lower the signal
Hypoxia-inducible factor 1-alpha (Homo sapiens), sequence (Q16665 whole entry, looked up): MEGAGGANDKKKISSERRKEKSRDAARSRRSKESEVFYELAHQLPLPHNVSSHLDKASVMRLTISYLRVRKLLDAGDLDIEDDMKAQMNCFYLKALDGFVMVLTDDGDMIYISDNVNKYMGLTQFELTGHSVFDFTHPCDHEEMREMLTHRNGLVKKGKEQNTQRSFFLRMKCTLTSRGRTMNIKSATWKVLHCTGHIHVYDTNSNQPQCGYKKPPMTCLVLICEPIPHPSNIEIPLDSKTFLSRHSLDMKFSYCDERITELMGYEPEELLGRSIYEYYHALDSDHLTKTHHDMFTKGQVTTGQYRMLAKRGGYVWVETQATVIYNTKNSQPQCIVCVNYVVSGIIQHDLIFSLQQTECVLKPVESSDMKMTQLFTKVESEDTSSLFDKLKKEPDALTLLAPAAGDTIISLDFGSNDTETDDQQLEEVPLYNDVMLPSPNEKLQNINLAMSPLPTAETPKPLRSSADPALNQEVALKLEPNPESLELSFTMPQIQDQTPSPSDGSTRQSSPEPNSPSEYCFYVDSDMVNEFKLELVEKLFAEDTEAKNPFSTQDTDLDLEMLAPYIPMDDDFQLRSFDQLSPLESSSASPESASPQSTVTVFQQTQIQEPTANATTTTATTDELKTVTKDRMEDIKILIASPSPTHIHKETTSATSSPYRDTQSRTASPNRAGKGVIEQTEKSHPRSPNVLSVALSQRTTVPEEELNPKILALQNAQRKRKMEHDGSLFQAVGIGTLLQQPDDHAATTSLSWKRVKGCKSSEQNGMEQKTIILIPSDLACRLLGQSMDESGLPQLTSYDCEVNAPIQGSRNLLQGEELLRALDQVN
In short: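 HepG2, transient cis-reporter library, 24 h dosing. RNA → RT (oligo dT) → PCR → 6-FAM primer extension → HpaI → CE. Bidirectional curve fit vs DMSO.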

[6] = molecular target: Hepatocyte nuclear factor 6 (Homo sapiens) (UniProt Q9UBC0); assay: ATG_HNF6_CIS: Attagene CIS-FACTORIAL HepG2 Assay for human Hepatocyte Nuclear Factor 6 (HNF6) (AID 2282952); conditions: HepG2 Attagene cis-factorial HNF6 reporter transcription; actives raise or lower the signal
Hepatocyte nuclear factor 6 (Homo sapiens), sequence (Q9UBC0 whole entry, looked up, the tested form may be a part): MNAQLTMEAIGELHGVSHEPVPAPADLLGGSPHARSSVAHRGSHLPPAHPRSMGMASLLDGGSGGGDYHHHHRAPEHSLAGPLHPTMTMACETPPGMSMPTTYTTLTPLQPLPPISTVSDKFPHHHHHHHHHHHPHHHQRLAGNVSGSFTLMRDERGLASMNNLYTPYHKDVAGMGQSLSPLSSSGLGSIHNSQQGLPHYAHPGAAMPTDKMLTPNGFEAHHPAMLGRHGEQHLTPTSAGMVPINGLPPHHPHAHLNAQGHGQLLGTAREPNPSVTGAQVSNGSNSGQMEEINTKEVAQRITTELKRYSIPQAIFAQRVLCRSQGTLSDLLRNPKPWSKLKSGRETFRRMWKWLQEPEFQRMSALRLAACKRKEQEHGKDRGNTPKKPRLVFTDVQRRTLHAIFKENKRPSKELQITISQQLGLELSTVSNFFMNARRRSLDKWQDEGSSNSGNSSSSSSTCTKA
In short: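 Readout: fluorescent reporter-transcript fragments resolved by capillary electrophoresis after RT-PCR, reflecting endogenous factor activity in transfected HepG2. Exposure 24 h. Gain or loss of signal fitted bidirectionally against DMSO.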

[7] = molecular target: Heat shock factor protein 1 (Homo sapiens) (UniProt Q00613); assay: ATG_HSE_CIS: Attagene CIS-FACTORIAL HepG2 Assay for human Heat Shock Transcription Factor 1 (HSE) (AID 2282953); conditions: HepG2 HSE cis-reporter, Attagene RNA transcription; actives raise or lower the signal
Heat shock factor protein 1 (Homo sapiens), sequence (Q00613 whole entry, looked up, the tested form may be a part): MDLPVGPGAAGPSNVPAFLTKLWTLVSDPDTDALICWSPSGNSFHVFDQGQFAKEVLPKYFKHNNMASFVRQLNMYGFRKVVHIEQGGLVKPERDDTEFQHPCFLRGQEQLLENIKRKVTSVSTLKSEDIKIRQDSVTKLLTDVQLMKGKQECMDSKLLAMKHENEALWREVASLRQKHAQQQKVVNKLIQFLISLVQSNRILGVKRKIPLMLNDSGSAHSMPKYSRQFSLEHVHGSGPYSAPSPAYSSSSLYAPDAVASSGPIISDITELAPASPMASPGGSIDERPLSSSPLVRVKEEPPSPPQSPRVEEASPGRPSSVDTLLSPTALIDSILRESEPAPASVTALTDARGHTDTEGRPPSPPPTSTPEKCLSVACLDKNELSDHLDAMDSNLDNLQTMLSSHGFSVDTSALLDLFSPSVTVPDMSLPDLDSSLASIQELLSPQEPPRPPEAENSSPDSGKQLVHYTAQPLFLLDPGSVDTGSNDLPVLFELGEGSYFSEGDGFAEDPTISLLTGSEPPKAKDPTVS
In short: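 Read-out: fluorescence of reporter-specific RT-PCR fragments separated by capillary electrophoresis. HepG2 carrying transfected cis-element reporter units; 24 h dosing; activity fitted in both directions relative to DMSO baseline.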

[8] = ATG_MRE_CIS: Attagene CIS-FACTORIAL HepG2 Assay for human Metal Responsive Element (MRE) (AID 2282954); conditions: HepG2 MRE cis-reporter transcription, Attagene multiplex; actives raise or lower the signal
In short: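 Measured here is mRNA induction from an MRE cis-element reporter in HepG2 after 24 h, quantified by fluorescence of labelled RT-PCR products on capillary electrophoresis; gain- and loss-of-signal fits use DMSO as baseline.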

[9] = molecular target: Bile acid receptor (Homo sapiens) (UniProt Q96RI1); assay: ATG_IR1_CIS: Attagene CIS-FACTORIAL HepG2 Assay for human Nuclear Receptor Subfamily 1 Group H Member 4 (NR1H4), IR1 submotif (AID 2282946); conditions: IR1 reporter transcription, actives raise or lower the signal
Bile acid receptor (Homo sapiens), sequence (Q96RI1 whole entry, looked up): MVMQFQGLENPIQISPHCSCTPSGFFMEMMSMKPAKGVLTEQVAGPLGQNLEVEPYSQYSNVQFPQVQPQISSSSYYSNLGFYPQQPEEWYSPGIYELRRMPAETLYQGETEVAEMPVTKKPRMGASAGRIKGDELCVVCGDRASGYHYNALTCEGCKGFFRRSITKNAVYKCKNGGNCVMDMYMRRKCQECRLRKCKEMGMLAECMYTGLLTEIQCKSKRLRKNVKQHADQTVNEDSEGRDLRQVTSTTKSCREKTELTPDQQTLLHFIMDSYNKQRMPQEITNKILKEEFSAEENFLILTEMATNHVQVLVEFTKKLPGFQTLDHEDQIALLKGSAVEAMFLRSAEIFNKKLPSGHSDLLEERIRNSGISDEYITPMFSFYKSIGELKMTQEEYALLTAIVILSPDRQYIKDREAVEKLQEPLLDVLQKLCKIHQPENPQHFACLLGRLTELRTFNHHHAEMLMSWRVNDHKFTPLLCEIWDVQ
In short: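 Fluorescence of capillary-separated, HpaI-digested RT-PCR reporter products gave IR1-element mRNA induction in HepG2 cells 24 h after dosing. Endogenous transcription factors drove the cis-regulated reporters; activity was fitted bidirectionally against DMSO.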

Measured: AC50

Oc1ccc(C2(c3ccc(O)c(C4CCCCC4)c3)CCCCC2)cc1C1CCCCC1
inactive: [3] | [4] | [5] | [6]
active: [1] 33.4 µM | [2] 55.9 µM | [7] 8.18 µM | [8] 11.1 µM

CCOC(=O)CCC(C)=O
inactive: [1] | [2] | [3] | [4] | [5] | [6] | [7] | [8]

CCCCCCCCn1sc(Cl)c(Cl)c1=O
inactive: [9] | [4] | [6] | [8]
active: [1] 18.6 µM | [3] 15.9 µM | [5] 16.3 µM | [7] 11.1 µM

O=C1c2c(O)ccc(Nc3ccc(CCO)cc3)c2C(=O)c2c([N+](=O)[O-])ccc(O)c21
inactive: [9] | [1] | [2] | [3] | [4] | [5] | [6] | [7] | [8]

CCc1cccc(C)c1N(C(=O)C(=O)O)C(C)COC (stereo unspecified)
inactive: [1] | [2] | [3] | [4] | [5] | [6] | [7] | [8]

O=C(O)C(F)(F)OC(F)(F)C(F)(F)OC(F)(F)C(F)(F)OC(F)(F)F
active: [7] 104 µM
inactive: [9] | [1] | [2] | [3] | [4] | [5] | [6] | [8]

C[Si](Cl)(Cl)CCC(F)(F)C(F)(F)C(F)(F)C(F)(F)C(F)(F)C(F)(F)F
inactive: [9] | [1] | [2] | [3] | [4] | [5] | [6] | [7] | [8]

CCN(CC)c1ccc(N=Nc2ccccc2)cc1
inactive: [9] | [1] | [2] | [3] | [4] | [5] | [6]
active: [7] 144 µM | [8] 7.22 µM

OCC1CCCO1 (stereo unspecified)
inactive: [9] | [1] | [2] | [3] | [4] | [5] | [6] | [7] | [8]

OCCCC(F)(F)C(F)(F)C(F)(F)C(F)(F)C(F)(F)C(F)(F)C(F)(F)C(F)(F)F
inactive: [9] | [1] | [3] | [4] | [5] | [6] | [7] | [8]
active: [2] 50 µM

CC(C)C(=O)OCc1ccccc1
inactive: [9] | [1] | [3] | [4] | [5] | [6] | [7] | [8]

CCOC(=O)CC(=O)C(F)(F)C(F)(F)F
inactive: [9] | [1] | [2] | [3] | [4] | [5] | [6] | [7] | [8]

CCCCCCCC/C=C\CCCCCCCC(=O)N(C)CC(=O)O
inactive: [9] | [1] | [2] | [3] | [4] | [5] | [6] | [7] | [8]

Brc1nc2ccccc2s1
active: [5] 125 µM | [7] 89.7 µM
inactive: [1] | [3] | [4] | [6] | [8]

CCCCOC(=O)C(C)O (stereo unspecified)
inactive: [9] | [1] | [2] | [3] | [4] | [5] | [6] | [7] | [8]

O=C1C=CC(=O)N1c1ccc(Cc2ccc(N3C(=O)C=CC3=O)cc2)cc1
inactive: [1] | [2] | [3] | [4] | [8]
active: [5] 46.9 µM | [6] 50.7 µM | [7] 55.2 µM

OCCCCl
inactive: [9] | [1] | [2] | [3] | [4] | [5] | [6] | [7] | [8]

CC1=CCC(=O)O1
inactive: [9] | [1] | [3] | [4] | [5] | [6] | [7] | [8]

O=C(c1ccccc1)c1ccc(O)cc1O
inactive: [9] | [1] | [2] | [3] | [4] | [5] | [6] | [7] | [8]

CCOC(OCC)OCC
inactive: [1] | [2] | [3] | [4] | [5] | [6] | [7] | [8]

OCC(O)CC(F)(F)C(F)(F)C(F)(F)C(F)(F)F (stereo unspecified)
inactive: [9] | [1] | [2] | [3] | [4] | [5] | [6] | [7] | [8]

CC(C)(C)c1cc(CCC(=O)NCCCCCCNC(=O)CCc2cc(C(C)(C)C)c(O)c(C(C)(C)C)c2)cc(C(C)(C)C)c1O
inactive: [9] | [1] | [2] | [3] | [4] | [5] | [6] | [7] | [8]

COCCC(=O)OC
inactive: [9] | [1] | [3] | [4] | [5] | [6] | [7] | [8]

O=C(O)CCC(F)(F)C(F)(F)C(F)(F)C(F)(F)C(F)(F)C(F)(F)C(F)(F)F
inactive: [1] | [3] | [4] | [5] | [6] | [7] | [8]

CSc1ccc(O)cc1C
inactive: [1] | [2] | [3] | [4] | [5] | [6] | [7] | [8]

Cc1ccc(S(=O)(=O)C(I)I)cc1
active: [1] 3.45 µM | [6] 33.4 µM | [7] 10.4 µM | [8] 8.81 µM
inactive: [3] | [4] | [5]

Cc1ccc2c(c1)OCC(=O)CO2
inactive: [1] | [2] | [3] | [4] | [5] | [6] | [7] | [8]

O=C1C=CC(=O)N1c1ccccc1
inactive: [9] | [1] | [3] | [4] | [5] | [6] | [7] | [8]

C=C(C)CCCC
inactive: [1] | [3] | [4] | [5] | [6] | [7] | [8]

Reference: PubChem BioAssay (EPA / NIEHS)
